Test results as given in PubChem BioAssay (NCI).
This is part of a sample that, as a whole, favours compounds with a hit. Of some 83,000 tested, about 20% had one in any assay.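 96-well plates, one dose, 48 hours. Percent growth reported; active if below 10.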 The source made the active and inactive calls.

Key:
Experiment in all cases: NCI-60 one-dose screen, 48 h (100 = growth as untreated, 0 = no growth, -100 = all killed)
Details in all cases: 10 µM unless noted
T-47D breast = tested on: T-47D breast
BT-549 breast = tested on: BT-549 breast
MDA-MB-435 melanoma = tested on: MDA-MB-435 melanoma
SW-620 colon = tested on: SW-620 colon
MCF7 breast = tested on: MCF7 breast
HCT-116 colon = tested on: HCT-116 colon
HCC-2998 colon = tested on: HCC-2998 colon
KM12 colon = tested on: KM12 colon
MDA-MB-468 breast = tested on: MDA-MB-468 breast

Measured: growth

COc1ccc(-c2cc(-c3cc(C(C)C)c(O)cc3C)nn2-c2ccc(S(N)(=O)=O)cc2)cc1
inactive: T-47D breast 12.7% | SW-620 colon 28.2% | MCF7 breast 11% | HCT-116 colon 27.4% | HCC-2998 colon 45.9%
active: BT-549 breast -3.73% | MDA-MB-435 melanoma -58.2% | KM12 colon 2.28% | MDA-MB-468 breast -15.9%

COc1cncc(-c2ccc3ncnc(N4CCc5ccc(Cl)cc54)c3c2)c1
inactive: T-47D breast 14.1% | MDA-MB-435 melanoma 53.6% | SW-620 colon 60.7% | HCC-2998 colon 16.9% | KM12 colon 21.5%
active: BT-549 breast -72.1% | MCF7 breast -1.93% | HCT-116 colon -58% | MDA-MB-468 breast -67.4%

COc1ccc2c(c1)N=c1c-2cc2c(O)[nH]c(=S)n2c1=O
active: MDA-MB-435 melanoma 2.49% | MDA-MB-468 breast -25.9%
inactive: T-47D breast 46.4% | BT-549 breast 32.4% | SW-620 colon 47.4% | MCF7 breast 34.6% | HCT-116 colon 28.6% | HCC-2998 colon 60.1% | KM12 colon 42.7%

O=C(N/N=C/c1occc1Br)c1[nH]c2ccc(Br)cc2c1-c1ccccc1
active: T-47D breast -77% | BT-549 breast -89.4% | MDA-MB-435 melanoma -90.4% | SW-620 colon -86.3% | MCF7 breast -66.9% | HCT-116 colon -74.5% | HCC-2998 colon -89.6% | KM12 colon -46.6% | MDA-MB-468 breast -75.1%

COc1cc(C2CC(c3ccc(C(F)(F)F)cc3)=Nc3c(N)nc(N)nc3N2)ccc1Oc1nc(Nc2ccc(F)cc2)nc(N(C)C)n1 (stereo unspecified)
active: MCF7 breast 3.18% | HCT-116 colon -16.4% | HCC-2998 colon -17.8% | MDA-MB-468 breast -8.26%
inactive: T-47D breast 57.8% | BT-549 breast 70.3% | MDA-MB-435 melanoma 59.7% | SW-620 colon 53.2% | KM12 colon 32.6%

Cc1nn(-c2ccccc2)c2nc(C)n(C(=O)N/N=C/c3ccccc3)c(=O)c12
inactive: T-47D breast 90.6% | BT-549 breast 101% | MDA-MB-435 melanoma 102% | SW-620 colon 101% | MCF7 breast 92.9% | HCT-116 colon 102% | HCC-2998 colon 100% | KM12 colon 99.4% | MDA-MB-468 breast 115%

COc1ccc(-c2cc(C)nc3[nH]c(=O)sc23)cc1
inactive: BT-549 breast 58.9% | MDA-MB-435 melanoma 78.7% | SW-620 colon 98.1% | MCF7 breast 83.8% | HCT-116 colon 52.1% | HCC-2998 colon 84.2% | KM12 colon 81.3% | MDA-MB-468 breast 76%
active: T-47D breast -15.1%

Cc1ccc(-c2cc(C(=O)N=Nc3c(O)[nH]c4ccc(F)cc34)c3ccccc3n2)cc1
inactive: T-47D breast 39.9% | BT-549 breast 39.1% | MDA-MB-435 melanoma 61% | SW-620 colon 19.4% | MCF7 breast 18% | HCT-116 colon 21% | HCC-2998 colon 35.9% | KM12 colon 51.2% | MDA-MB-468 breast 31.1%

COc1c(F)ccc(C(=O)Nc2ccc3nc(NC(=O)C4CCCN(S(=O)(=O)c5ccc(C(C)(C)C)cc5)C4)sc3c2)c1F (stereo unspecified)
inactive: T-47D breast 42.5% | BT-549 breast 60.4% | MDA-MB-435 melanoma 76.7% | SW-620 colon 88.5% | MCF7 breast 41.5% | HCT-116 colon 58.3% | HCC-2998 colon 84.8% | KM12 colon 68.4% | MDA-MB-468 breast 86.7%

CC[C@]12C=CCN3CC[C@]4(C(=C(C(=O)OC)C1)Nc1cc(OC)c([C@@H]5[C@H]6O[C@H]6[C@@]6(CC)CC(C(=O)OC)=C7Nc8cc(O)ccc8[C@@]78CCN5[C@@H]68)cc14)[C@@H]32
active: T-47D breast 2.37% | BT-549 breast -29% | MDA-MB-435 melanoma -53.9% | SW-620 colon 1.97% | MCF7 breast -25.7% | HCT-116 colon -72.3% | HCC-2998 colon -76.3% | KM12 colon 0.303% | MDA-MB-468 breast -48.9%

O=C(Nc1ccc(S(=O)(=O)N2CCCCC2)cc1)C(Cl)Cl
inactive: T-47D breast 101% | BT-549 breast 124% | MDA-MB-435 melanoma 109% | SW-620 colon 109% | MCF7 breast 101% | HCT-116 colon 105% | HCC-2998 colon 124% | KM12 colon 104% | MDA-MB-468 breast 118%

Cc1cnc2ccc(Oc3ccccc3-c3ccccc3)nn12
inactive: T-47D breast 110% | BT-549 breast 107% | MDA-MB-435 melanoma 110% | SW-620 colon 124% | MCF7 breast 93% | HCT-116 colon 101% | HCC-2998 colon 113% | KM12 colon 107% | MDA-MB-468 breast 108%

CCN1CCN(Cc2ccc(C(=O)Nc3cccc(Nc4ccc5c(OC)cccc5n4)c3)cc2C(F)(F)F)CC1
active: T-47D breast -71.4% | BT-549 breast -94% | MDA-MB-435 melanoma -94.9% | SW-620 colon 7.01% | MCF7 breast -89.1% | HCT-116 colon -56.4% | HCC-2998 colon -94% | KM12 colon -37.6% | MDA-MB-468 breast -94.7%

COc1ccc2[nH]cc(-c3cc4nc(-c5cn(C)c6ncc(Br)cc56)cc(N)n4n3)c2c1
active: T-47D breast -62.7% | BT-549 breast -57.3% | MDA-MB-435 melanoma -61.6% | SW-620 colon -74.4% | MCF7 breast -59.7% | HCT-116 colon -95.9% | HCC-2998 colon -95% | KM12 colon -49.8% | MDA-MB-468 breast -83.1%

O=C(Cc1c(-c2cccc([N+](=O)[O-])c2)n(-c2ncnc3c2c(-c2ccccc2)c(-c2ccccc2)n3Cc2ccccc2)[nH]c1=O)c1ccc(Cl)c(Cl)c1
inactive: BT-549 breast 63.7% | MDA-MB-435 melanoma 19.9% | SW-620 colon 56.1% | MCF7 breast 24.7% | HCT-116 colon 32.3% | HCC-2998 colon 26.7% | KM12 colon 24.7%
active: T-47D breast 0.846% | MDA-MB-468 breast -10.4%

Nc1cc2ccccc2c(=O)n1NC(=O)c1ccccc1
inactive: T-47D breast 77.7% | BT-549 breast 120% | MDA-MB-435 melanoma 99.8% | SW-620 colon 94.8% | MCF7 breast 53.8% | HCT-116 colon 96.5% | HCC-2998 colon 120% | KM12 colon 97.7%
active: MDA-MB-468 breast -35.4%

Cn1cc(-c2cc(N)n3nc(-c4c[nH]c5ccc(Cl)cc45)cc3n2)c2cc(Br)cnc21
active: T-47D breast -50% | BT-549 breast -16.1% | MDA-MB-435 melanoma -80.8% | SW-620 colon -79.1% | MCF7 breast -59.8% | HCT-116 colon -74.3% | HCC-2998 colon -99% | KM12 colon -68.8% | MDA-MB-468 breast -93.6%

Cc1ccc(C(=O)C[n+]2cccc3c4ccccc4ccc32)cc1
active: MDA-MB-468 breast -10.3%
inactive: T-47D breast 43.8% | BT-549 breast 20.8% | MDA-MB-435 melanoma 13.5% | SW-620 colon 19.5% | MCF7 breast 11.8% | HCT-116 colon 11.8% | HCC-2998 colon 17.4% | KM12 colon 25.7%

Cc1cccc(C)c1Nc1nnc(-c2c[nH]c3ccccc23)o1
inactive: T-47D breast 87.1% | BT-549 breast 105% | MDA-MB-435 melanoma 103% | SW-620 colon 99.5% | MCF7 breast 83.4% | HCT-116 colon 100% | HCC-2998 colon 119% | KM12 colon 102% | MDA-MB-468 breast 93.2%

O=C(NNC(=O)c1ccc(OCc2nc3ccc(Cl)cc3[nH]2)cc1)Nc1ccc(Cl)c(C(F)(F)F)c1
active: HCT-116 colon 4.53%
inactive: T-47D breast 16.4% | BT-549 breast 64.7% | MDA-MB-435 melanoma 51.4% | SW-620 colon 65% | MCF7 breast 49.5% | HCC-2998 colon 73.9% | KM12 colon 49.1% | MDA-MB-468 breast 22.4%

COc1ccccc1/C=C/c1cccc(NC(=S)NCCCCN(C)C)c1
active: T-47D breast -58.7% | BT-549 breast -60.7% | MDA-MB-435 melanoma -91.6% | SW-620 colon 5.09% | MCF7 breast -73.9% | HCT-116 colon -43.4% | HCC-2998 colon -94.1% | KM12 colon -52.9% | MDA-MB-468 breast -86%

COc1cc(/C=C/C(=O)c2cnn(-c3cc(=O)[nH]c4ccc(Cl)cc34)c2C)cc(OC)c1OC
active: T-47D breast -31.4% | BT-549 breast -47% | MDA-MB-435 melanoma -9.26% | SW-620 colon -45.8% | MCF7 breast -37.6% | HCT-116 colon -67.6% | HCC-2998 colon -93.5% | KM12 colon -28.4% | MDA-MB-468 breast -83.1%

COc1ccc(-c2cc(C(=O)OCc3ccc(Br)cc3)nn2-c2ccc(S(C)(=O)=O)cc2)cc1OC
inactive: T-47D breast 48.4% | BT-549 breast 74% | MDA-MB-435 melanoma 89.8% | SW-620 colon 99.2% | MCF7 breast 72.1% | HCT-116 colon 83.4% | HCC-2998 colon 95.8% | KM12 colon 93.1% | MDA-MB-468 breast 64%

Cn1cc(-c2cc(N)n3nc(-c4c[nH]c5ccccc45)cc3n2)c2cc(F)ccc21
active: SW-620 colon -76.8% | MCF7 breast -7.62% | HCT-116 colon -71.3% | HCC-2998 colon -65.5% | KM12 colon -33.9% | MDA-MB-468 breast 8.2%
inactive: T-47D breast 15.8% | BT-549 breast 98.3% | MDA-MB-435 melanoma 14.6%

CCOc1ccccc1[C@H]1C(C(=O)c2ccc(Cl)cc2)C2(N[C@@H]1c1ccccc1)C(=O)Nc1ccc(Cl)cc12 (stereo partly specified)
active: BT-549 breast 9.4% | MCF7 breast 5.27% | MDA-MB-468 breast 4.39%
inactive: T-47D breast 19.9% | MDA-MB-435 melanoma 24.1% | SW-620 colon 38.1% | HCT-116 colon 11.1% | HCC-2998 colon 20.4% | KM12 colon 24.2%

FC(F)(F)CN1CCN(CCn2c(C(F)(F)F)cc3c(Cl)ncnc32)CC1
active: BT-549 breast -27.2% | HCT-116 colon 1.79% | HCC-2998 colon -96.7% | MDA-MB-468 breast -64%
inactive: T-47D breast 59.3% | MDA-MB-435 melanoma 38.7% | SW-620 colon 11.3% | MCF7 breast 25.3% | KM12 colon 70.7%

Cc1ccc(C(C)C)cc1Oc1cccc(-c2c(-c3ccc(C(F)(F)F)cc3)ncn2C2CCNCC2)n1
active: T-47D breast -83.6% | BT-549 breast -98.6% | MDA-MB-435 melanoma -93.4% | SW-620 colon -85.5% | MCF7 breast -85.3% | HCT-116 colon -94.3% | HCC-2998 colon -85.4% | KM12 colon -79.5% | MDA-MB-468 breast -90.3%

COc1cc(/C=N/NC(=O)c2ccc(OCc3nc4ccc(Cl)cc4[nH]3)cc2)cc(OC)c1OC
active: T-47D breast 7.17%
inactive: BT-549 breast 22.9% | MDA-MB-435 melanoma 37.7% | SW-620 colon 40.8% | MCF7 breast 18.3% | HCT-116 colon 22.8% | HCC-2998 colon 61.2% | KM12 colon 43.3% | MDA-MB-468 breast 43.4%

O=C(N/N=C/c1ccc(B(O)O)s1)c1[nH]c2ccc(Br)cc2c1-c1ccccc1
active: T-47D breast -77% | BT-549 breast -76.2% | MDA-MB-435 melanoma -75.1% | SW-620 colon -74% | MCF7 breast -67.1% | HCT-116 colon -62.9% | HCC-2998 colon -97.7% | KM12 colon -36.5% | MDA-MB-468 breast -95.9%
